Records with an inconclusive call do not appear. Calls of active or inactive are those of the source. Calls follow the shape of the dose curve; as a rule, active = well fitted cell-killing curve with a large enough effect in the repeat runs; inconclusive = weak or mixed curves, or effect the other way; inactive = no such curve, though single readings can be large or run the other way.
Experiment: qHTS assay to identify small molecule agonists of the vitamin D receptor (VDR) signaling pathway - cell viability counter screen (AID 743224); also: nearly all actives have a fitted effect of over 50% in size
Conditions: VDR-bla HEK293T viability, CellTiter-Glo luminescence, 16 h; series mostly up to 62.6 µM
Text: U.S. Tox21 Program National Center for Advancing Translational Sciences [NCATS] NIH Chemical Genomics Center [NCGC] U.S. Environmental Protection Agency [EPA] National Institutes of Environmental Health Sciences [NIEHS] National Toxicology Program [NTP] U.S. Food and Drug Administration [FDA] Tox21 Assay Overview: The vitamin D receptor (VDR), a member of nuclear hormone receptor superfamily, plays a critical role in calcium homeostasis and bone metabolism. It is also involved in cell differentiation and growth, and thrombogenicity. […] The cytotoxicity of the Tox21 compound library against the VDR-bla cell line was tested in parallel by measuring the cell viability using CellTiter-Glo assay (Promega, Madison, WI) in the same wells.
Tox21 Assay Protocol Summary: VDR-bla cells were dispensed at 2,000 cells/6 uL/well into black wall/clear-bottom 1536-well plates using a Multidrop Combi (Thermo Fisher Scientific, Waltham, MA) dispenser. After the assay plates were incubated at a 37C and 5% CO2 for 4 h, 23 nL of compounds dissolved in DMSO, positive controls or DMSO only was transferred to the assay plate by a Pintool station (Kalypsys, San Diego, CA). The plates were incubated at 37C and 5% CO2 for 16 h. After 1 uL of LiveBLAzerTM B/G FRET substrate was added using a Bioraptr Flying Reagent Dispenser (FRD) workstation (Beckman Coulter, Indianapolis, IN, USA), the plates were incubated at room temperature for 2 h, and fluorescence intensity was measured by an Envision plate reader (PerkinElmer, Shelton, CT). For cell viability readout that measures cytotoxicity, 3 ul/well of CellTiter-Glo reagent was added into the assay plates using a FRD. After 30 min incubation at room temperature, the luminescence intensity in the plates was measured using a ViewLux (PerkinElmer) plate reader.
With `C=CC(=O)OCC[N+](C)(C)C` the outcome was “inactive”.
For `CC12CCCC=C1C(=O)OC2=O` (stereo not given), the outcome was “inactive”.
In the case of `CNC(=O)c1c(I)c(NC(C)=O)c(I)c(C(=O)O)c1I`, the outcome is reported as “inactive”.
For `Cc1ccc(N)nc1`, the outcome was “inactive”.
With `CCCCCCCCCCCC(C)=O` the outcome was “inactive”.
With `Cc1cc(N)no1` the outcome was “inactive”.
With `CCCC(C)C(O)CC` (stereo not given) the outcome was “inactive”.
For `O=C(O)CCCCCCCCCC(=O)O`, the outcome was “inactive”.
In the case of `Cc1ccccc1OCC(=O)O`, the outcome is reported as “inactive”.
In the case of `OCCC(F)(F)C(F)(F)C(F)(F)C(F)(F)C(F)(F)C(F)(F)F`, the outcome is reported as “inactive”.
In the case of `CCCCCCC(O)CO` (stereo not given), the outcome is reported as “inactive”.
In the case of `CC(=O)SC[C@@H](C)C(=O)N1CCC[C@H]1C(=O)N[C@@H](Cc1ccccc1)C(=O)O`, the outcome is reported as “inactive”.
With `CC(=O)O[C@@H]1CC2C3CCc4cc(OC(=O)c5ccccc5)ccc4C3CCC2(C)[C@H]1OC(C)=O` (stereo not given in full) the outcome was “inactive”.
In the case of `CC(C)(C)OC(=O)c1ccccc1C(=O)O`, the outcome is reported as “inactive”.
In the case of `NC[C@H]1O[C@H](O[C@H]2[C@H](O)[C@@H](O[C@H]3O[C@H](CO)[C@@H](O)[C@H](N)[C@H]3O)[C@H](N)C[C@@H]2N)[C@H](N)[C@@H](O)[C@@H]1O`, the outcome is reported as “inactive”.
For `CN1C(CCl)Nc2cc(Cl)c(S(N)(=O)=O)cc2S1(=O)=O` (stereo not given), the outcome was “inactive”.
In the case of `CCCCCCCCCCCCCCCC/C=C/C1CC(=O)OC1=O` (stereo not given), the outcome is reported as “inactive”.
For `O=CN1CCCCC1`, the outcome was “inactive”.
With `CCC(C)(C)C` the outcome was “inactive”.
For `CC(C)OCCO`, the outcome was “inactive”.
In the case of `O=S(=O)(O)c1cc(I)c(O)c2ncccc12`, the outcome is reported as “inactive”.
In the case of `COc1ccc2cc(CCC(C)=O)ccc2c1`, the outcome is reported as “inactive”.
For `COC(=O)c1cc(Cl)c(NC(C)=O)cc1OC`, the outcome was “inactive”.
In the case of `CCCCc1ccc(Cl)cc1`, the outcome is reported as “inactive”.
With `CC(=O)Oc1ccc(C(C)=O)cc1` the outcome was “inactive”.
For `CC[C@@]1(c2ccccc2)NC(=O)N(C)C1=O`, the outcome was “inactive”.
In the case of `C=CCCCCCCCCOC(C)=O`, the outcome is reported as “inactive”.
For `CCO/C=C1\N=C(c2ccccc2)OC1=O`, the outcome was “inactive”.
In the case of `CCCCCCCCCCCCCCCCN(C)C`, the activity change, negative = cytotoxicity is reported as 12.1% [at 5.95 µM] (inactive).
With `CCN(CC)CC` the outcome was “inactive”.
In the case of `NC(=O)CC[C@@H](N)C(=O)O`, the outcome is reported as “inactive”.
In the case of `CCCc1ncc(C(=O)O)s1`, the outcome is reported as “inactive”.
In the case of `CCOc1ccccc1OCCN[C@H](C)Cc1ccc(OC)c(S(N)(=O)=O)c1`, the outcome is reported as “inactive”.
In the case of `CC(=O)Nc1ccc(OCCOCCOc2ccc(NC(C)=O)cc2)cc1`, the outcome is reported as “inactive”.
For `O=C1Nc2ccccc2C1=O`, the outcome was “inactive”.
For `CC(=O)/C=C/C=C1/C2CCC(C2)C1(C)C` (stereo not given), the outcome was “inactive”.
In the case of `Cc1nc2ccc(Cl)cc2[nH]1`, the outcome is reported as “inactive”.
For `CC1(C)CC(N)CC(C)(C)N1`, the outcome was “inactive”.
In the case of `CCCC(=O)OC`, the outcome is reported as “inactive”.
For `CNC(C)=O`, the outcome was “inactive”.

From PubChem BioAssay (Tox21)
% is scaled to controls: 0 for no effect and ±100 for the full control effect.
